Reference: the supplement of paper PMC6555819

How the values were obtained:
Experiment in all cases: PBM binding z-score (relative to random genomic background probes); higher = stronger binding; sequences stand for … in GC…GCGATTGACAGCGTAGAATGAAGG
[1] = system: RARb homodimer (NR concentration 270 nM)
In short: (§1)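 The probes on custom Agilent 4×180K protein-binding microarrays were double-stranded, with 34-nt variable regions bearing direct-repeat seeds, single-nucleotide variants, half-site ablations and random human genomic background sequences. Incubation lasted 1 h with ligand-free nuclear receptor dimers in PBS pH 7.4, 2% milk, 0.02% Triton X-100, 1 mM DTT, 0.2 mg/mL BSA and 0.4 mg/ml salmon testes DNA. Antibodies against each partner (one per run) detected bound dimers, and fluorescence scans were regression-normalized. Binding z-scores take the random background probes as reference.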

[2] = system: RARg:RXRa (NR concentration 270 nM, RXRa partner concentration 90 nM)
In short: as §1

[3] = system: RARg homodimer (NR concentration 270 nM)
In short: as §1

[4] = system: RXRa DBDmut IVT, anti-RXR (DBD mutation: RXRa K156A/R161A, NR concentration 90 nM)
In short: as §1

[5] = system: RXRa homodimer (NR concentration 180 nM)
In short: as §1

[6] = system: THRa:RXRa (NR concentration 90 nM, RXRa partner concentration 90 nM)
In short: as §1

[7] = system: THRa homodimer (NR concentration 90 nM)
In short: as §1

[8] = system: VDR homodimer (NR concentration 270 nM)
In short: as §1

Sequence	PBM binding z-score [1]	PBM binding z-score [2]	PBM binding z-score [3]	PBM binding z-score [4]	PBM binding z-score [5]	PBM binding z-score [6]	PBM binding z-score [7]	PBM binding z-score [8]
CCAGACAGGAGAGAAGGTAACTCAGCCTCGATTA	0.0999	-0.0304	0.0804	0.0336	0.0715	0.145	0.357	0.0493
TCTTGTAGATCAGCAGGTTCAGAAAGCTGGCCAA	-0.402	-0.138	-0.569	0.668	0.303	0.00022	-0.821	1.58
CAAACTTGGTCAAGGTCAAAGTCGGTTTGTGCCA	4.26	4.46	4.37	2.33	4.72	3.92	3.4	3.32
CCTCGGAGGACAGATGGTCAGAGCTGTCCGCTTT	0.0769	0.0731	0.421	-0.0448	-0.625	-0.175	-0.332	-0.436
CCTATTAGTTGACCATAAGGGCAACCGCAGCTCG	2.18	1.05	1.07	0.58	0.711	1.83	1.49	0.923
TCATATAGGTATAGGTGAAAGTCGAACGATATGA	0.405	0.646	0.511	0.538	1.13	0.242	-0.544	-0.127
ACACGGAGGACAAAGGTCAGAGCTACGCCAGTGA	4.59	6.1	5.24	1.57	5.15	3.56	0.702	1.17
CGTCAAAGTTCAAGGTAACGTTACAGAAAGCAGC	4	5.44	6.2	4.52	4.96	2.94	1.13	3.32
CAAACTAGGTAAAAGGTCAAAGTCGAGCCAACCA	4.69	6.32	5.16	1.67	7.54	4.01	1.07	2.02
AGAATGTGGTTATACGTAGATCAGGGAAGAAAGT	0.494	0.184	0.305	0.187	-0.0859	0.207	0.0442	-0.179
GCTGCTAGGTCAGGTTGTTCAGCTAACGGGTACG	2.56	2.2	3.13	0.777	0.914	1.71	0.779	0.556
AATACAGAGTCATCGTAGGCCAGAGTACGCACAG	0.0687	0.22	0.465	-0.473	0.406	1.69	-0.921	0.0153
TCTATTAGTTGAAGGGAAACCGACGAGTCCGTTT	-0.0745	-0.0691	-0.0615	1.6	0.396	-0.149	0.214	1.19
GCGACTGGGGCAACGCAGGTTACCATAAGGTTGG	1.32	0.851	0.785	-0.722	0.638	2.88	0.105	-0.176
TAGCCTTGGTCATGCGGGCCAGTATAGTGTCGGC	-0.234	-0.0381	0.129	-1.52	-0.29	-0.715	-0.902	-0.904
TCTATTAGTTGATTAGGGCAACCTAAACAGCGGA	0.947	0.824	0.799	0.995	0.669	0.862	0.4	0.145
TCATATAGGTAAACAGTTGAAAGTCCGTAAGTTA	0.802	0.44	0.23	1.9	0.856	0.535	0.428	0.845
GCGACTGGGGCAAAGCAGGTTACCATCAGGTTGG	0.97	0.227	0.303	-0.245	0.557	2.72	-0.213	-0.458
CGTCAAAGTTCAACTAAGGAAACGTAAAGCACGC	3.66	5.97	6.45	4.6	4.94	4.5	0.0826	3.88
TCTTGGAGATCAACAGGAGGTTAAGAAAGATCGA	0.488	1.9	0.145	0.185	1.3	1.14	-0.452	-0.283
ACAGACAGGTGAATGAAGGTAACTCAGCTGGACG	0.0507	0.439	0.784	-0.296	0.534	2.08	-0.448	-0.781
ATCGAAACGTCGAGGTGAGTATAGAGAAAGGGAA	-0.0564	0.238	0.317	-0.787	0.266	1.03	-0.0731	-0.175
CCTCGCAGGACAGAAGGTCAGAGCTGTCCGCTTT	3.34	2.74	2.61	0.371	1.74	1.58	0.0874	0.0556
CGTCAAAGTGCAAGGTAACGTAACAGAAAGCAGC	0.846	0.771	1.24	1.21	0.508	1.08	0.0291	0.017
TCACCAAGGTGAAAGGTCGTTGATGCACGCCTTG	2.63	4.15	2	1.09	5.41	3.33	0.739	0.922
CTCTAAAGGTCGTGCTCAGGTGAGTATACCAAAC	2.96	5.08	3.88	2.33	4.64	4.37	1.31	1.37

Sequence	PBM binding z-score [1]	PBM binding z-score [2]	PBM binding z-score [3]	PBM binding z-score [4]	PBM binding z-score [5]	PBM binding z-score [6]	PBM binding z-score [7]	PBM binding z-score [8]
TCACACAGGTGAAGGTAACTCAGGTACGCAGTCG	0.561	0.746	0.701	0.879	1.18	1.4	0.16	0.257
TCGAGTAGGTTACCAATGGTGCATTCAGCTTTCT	-0.0825	0.138	0.0849	0.244	0.365	-0.118	-0.617	-0.499
CCGACTGGGGCAAAGGTTAGCATACTCAGTACGA	1.56	2.76	1.55	0.057	2.79	0.962	-0.171	-0.381
AGAATGAGCTTATACGTAGATCAGGGAAGAAAGT	-0.75	-0.102	-0.0616	-0.769	-0.13	-0.46	-0.669	-0.447
CGAACGATGGCATGAGTTGATAGCAAATGCCGAT	-0.482	-0.189	-0.00968	0.0712	0.135	-0.2	-0.806	0.233
GCGACTGGGGCAAAGCAGGTTACCATAAGGTTGG	1.15	0.472	0.712	-0.374	0.33	2.84	0.0306	-0.59
TCATATAGGTAAATGCTACGTGAAAGTCCGATCT	-0.0537	0.346	0.292	1.58	0.839	-0.0231	0.0102	0.41
TCAGACAGTTGAAGGTAACTCAGGTACGCAGTCG	-0.0141	0.206	0.167	1.29	0.943	1.17	0.195	0.508
CGAACAAGGTCAGAACAGGACAGTGAAGGATGAT	3.28	4.38	4.86	2.29	3.5	4.28	1.11	1.14
CCGACTGGGCCATAAGGTTACCATAAGCCAGCCC	1.25	0.915	0.48	-0.727	0.767	2	1.52	-0.224
TAGCATAGGTCATTGGGCCAGTATAGTACGCATC	3.23	4.88	4.65	1.58	4.77	2.29	-0.526	0.622
TAGACTAGGTCATTGGGCCAGTATAGTACGCATC	2.75	3.47	4.19	0.824	2.44	2.45	0.646	1.26
CCTACTGGGCCCTTCAGAGGTCATTGATCATATG	3.67	3.27	2.24	-0.326	3.49	2.94	1.18	3.23
CTTTACGGGTCACTGACAGGTTATAGCATTTGGA	3.58	6.21	5.08	2.54	5.93	3.18	0.855	1.15
AGAATGAGTTTACCAAAGATCAGGGAAACGCTTG	-0.757	-0.0513	0.236	3	0.272	-0.103	-0.687	1.78
CCTCCAAGGTCAATGCTAGGTCAGTGAAAGCATT	5.1	7.37	6.33	3.35	4.78	4.47	2.91	2.71
ATCGAAAGGTCGAGGGTGAGTATACCCACCCGAA	2.59	4.14	4.24	0.471	4.59	1.94	-0.00779	0.138
CCTACTTGGCCAAGGTCATTGATCAGTCAAAGCA	3.78	4.01	3.47	2.56	3.83	3.82	3.07	3.62
TTACCTAGGTGAAGGTCGTTGATCCCTCTGTAGA	1.21	0.824	0.525	-0.143	1.29	1.9	0.379	0.61
ACTAGTTGGTCAGCTGAGCTCACACACAATTCGG	0.0845	-0.0715	0.577	0.194	-0.234	0.0887	-0.346	-0.289
AGGATGAGGTTAAGATCAGGGAAACAGAATACAT	1.48	2.1	1.71	0.731	2.55	2.66	1.15	1.08
ATATGTAGGTTAAGGGTCATTCAAGTTGGTTCGC	4.23	4.98	4.09	1.9	6.39	4.2	1.78	3.88
GATACAGGGTCAGCTAGAGGCTAGAGTATGGAAA	2.76	5.74	4.56	0.988	4.23	2.86	0.194	0.266
AGAACGAGGGCACGCTGAGTCGATAGCAGAGTAG	1.02	1.92	2.12	1.87	1.29	1.72	-0.22	0.912
TCTAGCAGGCCAGATGGTCACTCAAGAGGTACGG	0.18	0.0724	0.0188	-0.141	-0.0633	-0.597	-0.77	-1.21
GCTTGTAGATCCAGGTTAAGAAAGACTAAGCTAA	-0.153	-0.172	-0.0642	-0.00816	-0.0609	0.485	-0.162	-0.0555
